# Key:
# Assay in all cases: DAPPL (digital affinity profiling via proximity ligation, sequencing); 10 mM Tris-HCl pH 7.5, 50 mM NaCl, 1 mM DTT, 4% glycerol, room temperature, 30 min; GST-TFs on glutathione beads, 16-mer random dsDNA library, 0.1% formaldehyde crosslink after washing; high values mean tight binding
# FEV = target: T1, FEV (Homo sapiens, UniProt Q99581 1-238); conditions: protein: recombinant; tags: N-terminal GST; dsDNA, one strand shown
# T1 sequence: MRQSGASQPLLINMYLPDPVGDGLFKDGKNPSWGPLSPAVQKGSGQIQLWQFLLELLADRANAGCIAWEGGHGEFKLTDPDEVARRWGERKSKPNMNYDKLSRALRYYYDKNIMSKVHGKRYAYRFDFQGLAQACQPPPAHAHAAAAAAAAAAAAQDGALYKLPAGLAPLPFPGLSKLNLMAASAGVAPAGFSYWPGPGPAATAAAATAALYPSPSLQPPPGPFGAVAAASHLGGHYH
# Procedure, shortened: (§1)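 Yeast served to express human transcription factors as GST fusions, which were then captured on glutathione beads and labelled with DNA barcodes. Pooled with a tag-only sample, they were incubated with 200 nmole of a 16-mer random double-stranded DNA library for 30 min at room temperature in Tris/NaCl/DTT/glycerol buffer, washed, crosslinked with 0.1% formaldehyde, ligated by proximity, amplified by PCR and sequenced. Dividing each hexamer's read frequency for a factor by its frequency for the tag-only sample gives the binding signal.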
# ETV5 = ETV5 (Homo sapiens, UniProt P41161 1-510); conditions: protein: recombinant; tags: N-terminal GST; dsDNA, one strand shown
# Procedure, shortened: as §1
# HSF1 = HSF1 (Homo sapiens, UniProt Q00613 1-529); conditions: protein: recombinant; tags: N-terminal GST; chain copies: 3; dsDNA, one strand shown
# Procedure, shortened: as §1
# SPIC = target: T2, SPIC (Homo sapiens, UniProt Q8N5J4 1-248); conditions: protein: recombinant; tags: N-terminal GST; dsDNA, one strand shown
# T2 sequence: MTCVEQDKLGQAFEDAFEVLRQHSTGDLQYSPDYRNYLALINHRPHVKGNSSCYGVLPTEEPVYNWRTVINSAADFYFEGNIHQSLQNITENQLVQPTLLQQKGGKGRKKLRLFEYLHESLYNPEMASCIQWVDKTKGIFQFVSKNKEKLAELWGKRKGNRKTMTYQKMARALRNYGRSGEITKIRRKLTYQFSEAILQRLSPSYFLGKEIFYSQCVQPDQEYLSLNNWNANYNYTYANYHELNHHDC
# Procedure, shortened: as §1
# ELF4 = ELF4 (Homo sapiens, UniProt Q99607 1-663); conditions: protein: recombinant; tags: N-terminal GST; dsDNA, one strand shown
# Procedure, shortened: as §1
# ELK4 = target: T3, ELK4 (Homo sapiens, UniProt P28324-2 1-405); conditions: protein: recombinant; tags: N-terminal GST; dsDNA, one strand shown
# T3 sequence: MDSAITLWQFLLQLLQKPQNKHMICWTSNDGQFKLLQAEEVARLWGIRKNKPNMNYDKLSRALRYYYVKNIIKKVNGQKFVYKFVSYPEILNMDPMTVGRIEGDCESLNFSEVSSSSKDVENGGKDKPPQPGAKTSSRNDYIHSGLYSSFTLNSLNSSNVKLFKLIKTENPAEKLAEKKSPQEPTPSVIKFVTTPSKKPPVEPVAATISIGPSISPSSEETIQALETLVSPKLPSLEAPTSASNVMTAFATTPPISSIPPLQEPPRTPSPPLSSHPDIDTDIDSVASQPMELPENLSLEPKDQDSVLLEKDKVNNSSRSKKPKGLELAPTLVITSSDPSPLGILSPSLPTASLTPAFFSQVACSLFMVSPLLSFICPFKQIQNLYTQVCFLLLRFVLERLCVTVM
# Procedure, shortened: as §1
# ETV2 = target: T4, ETV2 (Homo sapiens, UniProt O00321 1-342); conditions: protein: recombinant; tags: N-terminal GST; dsDNA, one strand shown
# T4 sequence: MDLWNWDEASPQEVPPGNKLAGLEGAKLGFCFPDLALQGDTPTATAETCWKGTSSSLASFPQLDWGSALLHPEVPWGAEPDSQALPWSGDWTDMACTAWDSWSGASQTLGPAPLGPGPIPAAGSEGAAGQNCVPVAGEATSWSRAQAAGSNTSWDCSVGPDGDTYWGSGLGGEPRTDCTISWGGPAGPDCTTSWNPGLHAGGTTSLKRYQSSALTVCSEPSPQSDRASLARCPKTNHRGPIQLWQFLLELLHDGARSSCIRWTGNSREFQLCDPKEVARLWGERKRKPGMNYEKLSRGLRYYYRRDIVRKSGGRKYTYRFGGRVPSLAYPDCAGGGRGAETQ
# Procedure, shortened: as §1
# ELF3 = target: T5, ELF3 (Homo sapiens, UniProt P78545 1-371); conditions: protein: recombinant; tags: N-terminal GST; dsDNA, one strand shown
# T5 sequence: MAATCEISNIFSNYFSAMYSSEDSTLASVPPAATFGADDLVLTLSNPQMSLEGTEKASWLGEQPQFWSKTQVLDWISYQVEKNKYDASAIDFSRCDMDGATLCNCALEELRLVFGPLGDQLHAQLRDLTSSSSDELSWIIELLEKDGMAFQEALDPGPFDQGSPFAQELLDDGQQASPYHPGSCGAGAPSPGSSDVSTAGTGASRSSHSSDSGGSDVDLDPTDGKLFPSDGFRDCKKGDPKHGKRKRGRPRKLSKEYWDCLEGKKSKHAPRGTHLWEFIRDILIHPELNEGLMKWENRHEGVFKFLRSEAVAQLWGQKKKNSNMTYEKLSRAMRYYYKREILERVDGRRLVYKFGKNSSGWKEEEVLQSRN
# Procedure, shortened: as §1
# CRX = CRX (Homo sapiens, UniProt O43186 1-299); conditions: protein: recombinant; tags: N-terminal GST; dsDNA, one strand shown
# Procedure, shortened: as §1
# ETV1 = ETV1 (Homo sapiens, UniProt P50549 1-477); conditions: protein: recombinant; tags: N-terminal GST; dsDNA, one strand shown
# Procedure, shortened: as §1
# ERF = target: T6, ERF (Homo sapiens, UniProt P50548 1-548); conditions: protein: recombinant; tags: N-terminal GST; dsDNA, one strand shown
# T6 sequence: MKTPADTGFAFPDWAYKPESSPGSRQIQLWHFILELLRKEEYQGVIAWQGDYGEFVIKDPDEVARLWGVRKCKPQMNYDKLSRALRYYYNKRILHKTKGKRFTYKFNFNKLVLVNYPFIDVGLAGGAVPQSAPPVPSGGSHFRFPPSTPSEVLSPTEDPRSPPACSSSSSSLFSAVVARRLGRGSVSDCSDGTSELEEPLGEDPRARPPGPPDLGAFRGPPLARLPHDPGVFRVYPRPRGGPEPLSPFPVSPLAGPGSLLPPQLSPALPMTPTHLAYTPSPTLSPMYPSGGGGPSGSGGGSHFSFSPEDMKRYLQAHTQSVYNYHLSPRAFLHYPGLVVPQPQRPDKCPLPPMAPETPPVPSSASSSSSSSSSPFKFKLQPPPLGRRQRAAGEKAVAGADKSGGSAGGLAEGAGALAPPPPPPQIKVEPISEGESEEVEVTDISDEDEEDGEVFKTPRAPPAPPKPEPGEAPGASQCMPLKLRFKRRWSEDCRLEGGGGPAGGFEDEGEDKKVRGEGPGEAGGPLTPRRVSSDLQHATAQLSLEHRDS
# Procedure, shortened: as §1
# ETV3L = target: T7, ETV3L (Homo sapiens, UniProt Q6ZN32 1-361); conditions: protein: recombinant; tags: N-terminal GST; dsDNA, one strand shown
# T7 sequence: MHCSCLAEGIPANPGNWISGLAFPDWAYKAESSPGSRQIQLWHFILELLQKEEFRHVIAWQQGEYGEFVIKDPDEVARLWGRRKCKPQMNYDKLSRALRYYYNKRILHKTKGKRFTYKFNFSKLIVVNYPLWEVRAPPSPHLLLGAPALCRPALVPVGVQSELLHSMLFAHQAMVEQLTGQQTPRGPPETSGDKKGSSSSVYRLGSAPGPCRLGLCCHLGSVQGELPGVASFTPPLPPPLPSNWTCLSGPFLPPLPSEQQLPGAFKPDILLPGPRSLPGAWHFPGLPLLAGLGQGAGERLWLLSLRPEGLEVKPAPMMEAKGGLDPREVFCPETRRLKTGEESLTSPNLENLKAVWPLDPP
# Procedure, shortened: as §1
# ETS2 = target: T8, ETS2 (Homo sapiens, UniProt P15036 1-469); conditions: protein: recombinant; tags: N-terminal GST; dsDNA, one strand shown
# T8 sequence: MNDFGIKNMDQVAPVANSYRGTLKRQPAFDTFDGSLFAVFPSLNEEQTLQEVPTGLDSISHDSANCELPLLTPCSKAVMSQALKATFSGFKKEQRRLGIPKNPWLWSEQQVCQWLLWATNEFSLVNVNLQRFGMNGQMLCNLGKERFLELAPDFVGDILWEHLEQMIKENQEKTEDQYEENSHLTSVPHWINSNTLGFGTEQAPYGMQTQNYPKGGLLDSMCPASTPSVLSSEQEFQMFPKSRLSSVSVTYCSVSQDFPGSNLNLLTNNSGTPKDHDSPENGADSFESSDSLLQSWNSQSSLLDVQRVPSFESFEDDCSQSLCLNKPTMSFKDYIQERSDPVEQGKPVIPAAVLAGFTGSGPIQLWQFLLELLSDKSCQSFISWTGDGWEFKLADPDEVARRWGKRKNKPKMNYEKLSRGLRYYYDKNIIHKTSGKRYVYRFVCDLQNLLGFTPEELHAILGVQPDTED
# Procedure, shortened: as §1
# SPDEF = target: T9, SPDEF (Homo sapiens, UniProt O95238 1-335); conditions: protein: recombinant; tags: N-terminal GST; dsDNA, one strand shown
# T9 sequence: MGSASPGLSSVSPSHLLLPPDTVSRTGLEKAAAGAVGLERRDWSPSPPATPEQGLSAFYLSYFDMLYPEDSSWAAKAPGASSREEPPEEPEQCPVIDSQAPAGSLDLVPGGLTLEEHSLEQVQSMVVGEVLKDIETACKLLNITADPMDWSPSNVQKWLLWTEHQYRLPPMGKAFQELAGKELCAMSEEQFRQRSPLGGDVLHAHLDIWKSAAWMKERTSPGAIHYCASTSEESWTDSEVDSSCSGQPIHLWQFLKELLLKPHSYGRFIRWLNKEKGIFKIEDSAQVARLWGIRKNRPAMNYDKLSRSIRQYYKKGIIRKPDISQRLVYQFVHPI
# Procedure, shortened: as §1
# ETV7 = target: T10, ETV7 (Homo sapiens, UniProt Q9Y603 1-341); conditions: protein: recombinant; tags: N-terminal GST; dsDNA, one strand shown
# T10 sequence: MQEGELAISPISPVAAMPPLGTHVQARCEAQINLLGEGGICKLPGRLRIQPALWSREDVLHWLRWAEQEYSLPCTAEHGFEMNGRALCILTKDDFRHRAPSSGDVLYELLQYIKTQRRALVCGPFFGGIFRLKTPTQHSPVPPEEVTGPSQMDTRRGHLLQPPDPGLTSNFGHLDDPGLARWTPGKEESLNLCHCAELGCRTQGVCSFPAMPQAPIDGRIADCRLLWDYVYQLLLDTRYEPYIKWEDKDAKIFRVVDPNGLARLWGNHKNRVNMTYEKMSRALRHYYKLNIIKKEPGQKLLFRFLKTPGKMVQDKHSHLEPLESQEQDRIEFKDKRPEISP
# Procedure, shortened: as §1
# ELF5 = target: T11, ELF5 (Homo sapiens, UniProt Q9UKW6-2 1-255); conditions: protein: recombinant; tags: N-terminal GST; dsDNA, one strand shown
# T11 sequence: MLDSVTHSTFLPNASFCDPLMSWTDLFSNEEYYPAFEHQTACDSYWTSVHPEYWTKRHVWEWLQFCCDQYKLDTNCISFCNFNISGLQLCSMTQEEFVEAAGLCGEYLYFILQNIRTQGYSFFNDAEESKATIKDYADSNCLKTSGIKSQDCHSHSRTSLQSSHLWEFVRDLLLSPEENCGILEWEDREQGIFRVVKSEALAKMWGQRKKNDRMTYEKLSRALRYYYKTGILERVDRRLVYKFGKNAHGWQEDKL
# Procedure, shortened: as §1
# ETV3 = target: T12, ETV3 (Homo sapiens, UniProt P41162-2 1-143); conditions: protein: recombinant; tags: N-terminal GST; dsDNA, one strand shown
# T12 sequence: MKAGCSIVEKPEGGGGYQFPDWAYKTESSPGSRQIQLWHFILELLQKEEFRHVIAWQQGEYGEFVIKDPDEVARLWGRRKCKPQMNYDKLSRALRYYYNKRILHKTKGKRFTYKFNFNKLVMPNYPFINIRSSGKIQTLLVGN
# Procedure, shortened: as §1
# ETV6 = ETV6 (Homo sapiens, UniProt P41212 1-452); conditions: protein: recombinant; tags: N-terminal GST; dsDNA, one strand shown
# Procedure, shortened: as §1
# Chain of ETV6 (P41212 whole entry): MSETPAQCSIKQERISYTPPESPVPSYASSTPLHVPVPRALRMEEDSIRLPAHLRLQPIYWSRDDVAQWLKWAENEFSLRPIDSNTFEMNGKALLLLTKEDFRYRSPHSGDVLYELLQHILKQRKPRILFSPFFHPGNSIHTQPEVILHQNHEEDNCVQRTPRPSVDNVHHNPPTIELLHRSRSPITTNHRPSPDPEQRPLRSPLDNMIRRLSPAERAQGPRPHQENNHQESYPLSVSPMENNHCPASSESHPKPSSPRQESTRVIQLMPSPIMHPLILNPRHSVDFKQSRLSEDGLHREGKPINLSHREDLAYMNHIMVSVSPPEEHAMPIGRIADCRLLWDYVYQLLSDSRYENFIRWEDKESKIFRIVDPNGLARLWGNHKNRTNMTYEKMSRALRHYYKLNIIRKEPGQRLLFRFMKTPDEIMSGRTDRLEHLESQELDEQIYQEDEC
# Chain of ELF4 (Q99607 whole entry): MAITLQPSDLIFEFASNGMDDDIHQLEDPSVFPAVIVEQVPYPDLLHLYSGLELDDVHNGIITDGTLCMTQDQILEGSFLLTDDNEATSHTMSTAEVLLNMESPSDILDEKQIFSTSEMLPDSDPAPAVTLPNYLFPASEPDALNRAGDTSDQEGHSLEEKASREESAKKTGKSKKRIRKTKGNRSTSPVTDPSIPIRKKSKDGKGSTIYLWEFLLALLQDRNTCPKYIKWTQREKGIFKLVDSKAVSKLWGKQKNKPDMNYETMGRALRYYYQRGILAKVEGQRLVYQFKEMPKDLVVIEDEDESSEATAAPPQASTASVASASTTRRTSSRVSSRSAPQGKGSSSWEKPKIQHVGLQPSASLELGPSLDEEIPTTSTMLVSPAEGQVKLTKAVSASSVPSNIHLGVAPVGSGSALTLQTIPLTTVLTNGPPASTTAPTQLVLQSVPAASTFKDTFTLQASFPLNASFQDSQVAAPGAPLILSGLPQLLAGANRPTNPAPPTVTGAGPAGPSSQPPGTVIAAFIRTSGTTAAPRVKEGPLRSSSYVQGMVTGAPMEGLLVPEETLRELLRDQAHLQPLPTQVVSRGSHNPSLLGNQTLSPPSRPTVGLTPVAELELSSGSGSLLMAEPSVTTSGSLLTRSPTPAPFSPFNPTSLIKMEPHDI
# Chain of ETV1 (P50549 whole entry): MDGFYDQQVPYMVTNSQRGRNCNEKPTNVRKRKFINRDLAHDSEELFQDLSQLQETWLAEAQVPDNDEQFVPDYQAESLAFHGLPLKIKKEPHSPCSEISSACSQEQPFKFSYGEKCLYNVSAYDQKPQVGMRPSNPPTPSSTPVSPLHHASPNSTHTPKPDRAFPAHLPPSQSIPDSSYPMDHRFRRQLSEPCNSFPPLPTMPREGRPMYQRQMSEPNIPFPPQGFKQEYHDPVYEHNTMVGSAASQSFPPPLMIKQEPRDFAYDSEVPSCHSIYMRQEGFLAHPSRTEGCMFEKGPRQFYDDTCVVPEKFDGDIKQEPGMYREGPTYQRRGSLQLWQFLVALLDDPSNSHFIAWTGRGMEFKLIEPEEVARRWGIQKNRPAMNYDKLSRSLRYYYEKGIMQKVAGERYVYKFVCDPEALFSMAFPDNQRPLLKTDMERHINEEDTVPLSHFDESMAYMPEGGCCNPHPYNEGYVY
# Chain of ETV5 (P41161 whole entry): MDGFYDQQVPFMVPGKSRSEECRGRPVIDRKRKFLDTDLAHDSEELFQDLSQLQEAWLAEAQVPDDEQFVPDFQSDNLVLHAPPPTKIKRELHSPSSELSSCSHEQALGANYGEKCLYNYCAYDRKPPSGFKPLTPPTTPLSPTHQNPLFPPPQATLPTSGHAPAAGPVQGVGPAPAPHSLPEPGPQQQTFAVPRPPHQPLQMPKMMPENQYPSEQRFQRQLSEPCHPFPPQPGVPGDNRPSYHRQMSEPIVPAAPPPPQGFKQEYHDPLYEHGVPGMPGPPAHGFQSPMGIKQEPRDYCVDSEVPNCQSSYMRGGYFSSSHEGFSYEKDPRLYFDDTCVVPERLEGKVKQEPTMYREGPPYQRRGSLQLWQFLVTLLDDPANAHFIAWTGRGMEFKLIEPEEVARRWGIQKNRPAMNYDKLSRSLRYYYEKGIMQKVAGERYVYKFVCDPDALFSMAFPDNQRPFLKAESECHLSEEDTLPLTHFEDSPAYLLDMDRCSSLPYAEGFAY
# Chain of HSF1 (Q00613 whole entry): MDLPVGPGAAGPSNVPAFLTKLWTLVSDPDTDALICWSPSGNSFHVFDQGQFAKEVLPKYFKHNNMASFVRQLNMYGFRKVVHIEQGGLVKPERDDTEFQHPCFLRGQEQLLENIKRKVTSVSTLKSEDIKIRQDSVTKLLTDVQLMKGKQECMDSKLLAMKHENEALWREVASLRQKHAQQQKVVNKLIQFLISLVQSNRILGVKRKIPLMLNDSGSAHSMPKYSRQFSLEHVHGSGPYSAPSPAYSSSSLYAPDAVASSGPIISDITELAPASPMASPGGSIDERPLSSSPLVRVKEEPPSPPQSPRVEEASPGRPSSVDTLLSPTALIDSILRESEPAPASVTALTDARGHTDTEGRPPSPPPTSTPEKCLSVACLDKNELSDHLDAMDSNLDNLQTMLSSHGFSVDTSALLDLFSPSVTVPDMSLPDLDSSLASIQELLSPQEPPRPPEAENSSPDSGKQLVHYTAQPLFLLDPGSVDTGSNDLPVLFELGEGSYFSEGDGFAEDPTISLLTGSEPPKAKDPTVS
# Chain of CRX (O43186 whole entry): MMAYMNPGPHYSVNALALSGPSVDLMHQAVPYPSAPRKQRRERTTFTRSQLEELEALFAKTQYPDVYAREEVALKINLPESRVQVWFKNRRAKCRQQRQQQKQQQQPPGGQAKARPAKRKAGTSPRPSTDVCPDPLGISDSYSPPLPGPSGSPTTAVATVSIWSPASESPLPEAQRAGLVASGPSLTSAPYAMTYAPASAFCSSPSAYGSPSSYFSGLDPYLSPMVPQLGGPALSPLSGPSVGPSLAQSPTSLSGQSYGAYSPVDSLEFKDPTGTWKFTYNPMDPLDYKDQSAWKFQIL
sequence,measurement,setting,value
CTATAC,binding signal,FEV,"1.3 fold enrichment (6-mer frequency, TF over GST control)"
same,binding signal,ETV5,"1.22 fold enrichment (6-mer frequency, TF over GST control)"
same,binding signal,HSF1,"1.14 fold enrichment (6-mer frequency, TF over GST control)"
same,binding signal,SPIC,"1.21 fold enrichment (6-mer frequency, TF over GST control)"
same,binding signal,ELF4,"1.29 fold enrichment (6-mer frequency, TF over GST control)"
same,binding signal,ELK4,"1.07 fold enrichment (6-mer frequency, TF over GST control)"
same,binding signal,ETV2,"1.4 fold enrichment (6-mer frequency, TF over GST control)"
same,binding signal,ELF3,"1.24 fold enrichment (6-mer frequency, TF over GST control)"
same,binding signal,CRX,"1.19 fold enrichment (6-mer frequency, TF over GST control)"
same,binding signal,ETV1,"1.29 fold enrichment (6-mer frequency, TF over GST control)"
same,binding signal,ERF,"1.21 fold enrichment (6-mer frequency, TF over GST control)"
same,binding signal,ETV3L,"1.19 fold enrichment (6-mer frequency, TF over GST control)"
same,binding signal,ETS2,"1.28 fold enrichment (6-mer frequency, TF over GST control)"
same,binding signal,SPDEF,"1.39 fold enrichment (6-mer frequency, TF over GST control)"
same,binding signal,ETV7,"1.19 fold enrichment (6-mer frequency, TF over GST control)"
same,binding signal,ELF5,"1.26 fold enrichment (6-mer frequency, TF over GST control)"
same,binding signal,ETV3,"1.24 fold enrichment (6-mer frequency, TF over GST control)"
same,binding signal,ETV6,"1.28 fold enrichment (6-mer frequency, TF over GST control)"

# Reference: article PMC7862700, “An all-to-all approach to the identification of sequence-specific readers for epigenetic DNA modifications on cytosine”
